A word on the AC50: it is the concentration at which the activity in the assay is half-maximal.

Molecules are shown by their SMILES. Several values for one entry are separate records, joined by “and”; a condition that tells them apart may be missing. Identical values can stand only once. Inconclusive results are not listed. Activity calls are given as the source filed them. Rule for the calls: active = hit-call score of the fitted dose curve at least 0.9, where 1 is the maximum; inconclusive = response in the unintended direction; inactive = score below 0.9.

The source of these data is PubChem BioAssay (EPA / NIEHS).

Chain of sheep Cyclooxygenase-1 (Cox1), PTGS1 (gene 443551) (P05979 whole entry, looked up): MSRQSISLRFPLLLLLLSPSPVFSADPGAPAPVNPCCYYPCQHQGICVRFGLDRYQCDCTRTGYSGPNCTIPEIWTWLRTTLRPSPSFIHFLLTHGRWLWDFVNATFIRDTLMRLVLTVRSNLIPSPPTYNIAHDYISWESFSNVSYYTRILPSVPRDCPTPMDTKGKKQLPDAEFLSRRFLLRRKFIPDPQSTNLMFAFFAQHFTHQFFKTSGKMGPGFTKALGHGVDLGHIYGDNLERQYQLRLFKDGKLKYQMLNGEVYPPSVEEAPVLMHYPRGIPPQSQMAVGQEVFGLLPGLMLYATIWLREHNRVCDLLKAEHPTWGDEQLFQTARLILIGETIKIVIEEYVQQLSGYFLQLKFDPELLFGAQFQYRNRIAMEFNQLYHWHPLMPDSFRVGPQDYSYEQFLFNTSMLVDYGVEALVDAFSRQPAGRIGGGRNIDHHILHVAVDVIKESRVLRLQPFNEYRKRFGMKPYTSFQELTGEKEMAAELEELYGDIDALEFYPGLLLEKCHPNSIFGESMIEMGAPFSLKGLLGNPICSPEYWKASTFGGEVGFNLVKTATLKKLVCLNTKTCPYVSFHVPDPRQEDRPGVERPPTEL
Chain of human Serotonin, 5-Hydroxytryptamine Receptor 7 (5HT7), HTR7 (gene 3363) (P34969 whole entry, looked up): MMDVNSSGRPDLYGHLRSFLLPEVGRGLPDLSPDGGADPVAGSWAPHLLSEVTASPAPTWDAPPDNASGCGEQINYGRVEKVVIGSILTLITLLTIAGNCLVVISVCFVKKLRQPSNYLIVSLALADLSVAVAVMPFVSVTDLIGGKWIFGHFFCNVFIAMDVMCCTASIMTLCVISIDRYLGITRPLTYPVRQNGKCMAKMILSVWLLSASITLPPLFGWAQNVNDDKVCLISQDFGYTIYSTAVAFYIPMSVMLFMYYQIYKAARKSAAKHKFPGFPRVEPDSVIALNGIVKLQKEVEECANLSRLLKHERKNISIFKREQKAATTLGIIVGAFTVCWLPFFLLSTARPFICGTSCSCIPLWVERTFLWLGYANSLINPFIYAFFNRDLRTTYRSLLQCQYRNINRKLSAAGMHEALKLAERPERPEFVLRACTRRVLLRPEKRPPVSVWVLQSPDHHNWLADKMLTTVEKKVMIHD
Chain of bovine Dopamine Receptor (DR), Non-selective Binding, DRD1 (gene 281125) (Q95136 whole entry, looked up): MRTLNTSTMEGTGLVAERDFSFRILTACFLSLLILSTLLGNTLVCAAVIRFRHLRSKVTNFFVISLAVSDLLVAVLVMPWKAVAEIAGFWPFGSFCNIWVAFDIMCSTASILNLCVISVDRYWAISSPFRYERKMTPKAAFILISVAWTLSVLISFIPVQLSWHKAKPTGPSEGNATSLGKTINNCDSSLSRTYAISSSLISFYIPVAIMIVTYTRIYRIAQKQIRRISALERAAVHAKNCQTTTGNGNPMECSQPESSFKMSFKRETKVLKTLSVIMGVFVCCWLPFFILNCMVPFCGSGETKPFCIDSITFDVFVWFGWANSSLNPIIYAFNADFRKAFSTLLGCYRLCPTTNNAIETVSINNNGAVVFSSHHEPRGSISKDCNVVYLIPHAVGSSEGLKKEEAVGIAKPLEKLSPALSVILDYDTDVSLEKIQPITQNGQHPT
Chain of human Adenosine A1 Receptor (AdoRA1), ADORA1 (gene 134) (P30542 whole entry, looked up): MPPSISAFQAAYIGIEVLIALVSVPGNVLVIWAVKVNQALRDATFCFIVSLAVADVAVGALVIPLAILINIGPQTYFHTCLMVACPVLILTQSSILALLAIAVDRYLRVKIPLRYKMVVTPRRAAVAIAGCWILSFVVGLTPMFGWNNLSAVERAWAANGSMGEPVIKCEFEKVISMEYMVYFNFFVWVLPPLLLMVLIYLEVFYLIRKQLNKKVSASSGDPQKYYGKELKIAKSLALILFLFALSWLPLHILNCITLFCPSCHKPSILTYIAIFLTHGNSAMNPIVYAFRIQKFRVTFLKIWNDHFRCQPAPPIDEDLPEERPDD
Chain of sheep Cyclooxygenase-2 (Cox2), PTGS2 (gene 443460) (P79208 whole entry, looked up): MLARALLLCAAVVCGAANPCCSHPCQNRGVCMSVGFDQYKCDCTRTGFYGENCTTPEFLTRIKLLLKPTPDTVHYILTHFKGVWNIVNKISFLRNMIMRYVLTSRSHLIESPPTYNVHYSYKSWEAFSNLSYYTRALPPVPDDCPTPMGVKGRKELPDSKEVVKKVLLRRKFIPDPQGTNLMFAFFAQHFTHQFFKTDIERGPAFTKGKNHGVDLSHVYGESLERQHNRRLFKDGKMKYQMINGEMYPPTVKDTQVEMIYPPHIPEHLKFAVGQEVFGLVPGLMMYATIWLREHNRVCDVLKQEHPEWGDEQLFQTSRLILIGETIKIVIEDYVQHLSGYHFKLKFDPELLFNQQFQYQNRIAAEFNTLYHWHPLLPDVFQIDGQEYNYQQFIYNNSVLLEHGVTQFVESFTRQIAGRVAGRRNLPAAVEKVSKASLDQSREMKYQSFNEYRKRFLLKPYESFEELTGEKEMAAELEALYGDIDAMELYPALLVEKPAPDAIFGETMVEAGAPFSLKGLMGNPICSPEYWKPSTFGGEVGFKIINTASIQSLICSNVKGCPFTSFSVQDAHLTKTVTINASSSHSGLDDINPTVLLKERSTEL
Chain of human Vascular Endothelial Growth Factor Receptor 2 (VEGFR2), KDR (gene 3791) (P35968 whole entry, looked up): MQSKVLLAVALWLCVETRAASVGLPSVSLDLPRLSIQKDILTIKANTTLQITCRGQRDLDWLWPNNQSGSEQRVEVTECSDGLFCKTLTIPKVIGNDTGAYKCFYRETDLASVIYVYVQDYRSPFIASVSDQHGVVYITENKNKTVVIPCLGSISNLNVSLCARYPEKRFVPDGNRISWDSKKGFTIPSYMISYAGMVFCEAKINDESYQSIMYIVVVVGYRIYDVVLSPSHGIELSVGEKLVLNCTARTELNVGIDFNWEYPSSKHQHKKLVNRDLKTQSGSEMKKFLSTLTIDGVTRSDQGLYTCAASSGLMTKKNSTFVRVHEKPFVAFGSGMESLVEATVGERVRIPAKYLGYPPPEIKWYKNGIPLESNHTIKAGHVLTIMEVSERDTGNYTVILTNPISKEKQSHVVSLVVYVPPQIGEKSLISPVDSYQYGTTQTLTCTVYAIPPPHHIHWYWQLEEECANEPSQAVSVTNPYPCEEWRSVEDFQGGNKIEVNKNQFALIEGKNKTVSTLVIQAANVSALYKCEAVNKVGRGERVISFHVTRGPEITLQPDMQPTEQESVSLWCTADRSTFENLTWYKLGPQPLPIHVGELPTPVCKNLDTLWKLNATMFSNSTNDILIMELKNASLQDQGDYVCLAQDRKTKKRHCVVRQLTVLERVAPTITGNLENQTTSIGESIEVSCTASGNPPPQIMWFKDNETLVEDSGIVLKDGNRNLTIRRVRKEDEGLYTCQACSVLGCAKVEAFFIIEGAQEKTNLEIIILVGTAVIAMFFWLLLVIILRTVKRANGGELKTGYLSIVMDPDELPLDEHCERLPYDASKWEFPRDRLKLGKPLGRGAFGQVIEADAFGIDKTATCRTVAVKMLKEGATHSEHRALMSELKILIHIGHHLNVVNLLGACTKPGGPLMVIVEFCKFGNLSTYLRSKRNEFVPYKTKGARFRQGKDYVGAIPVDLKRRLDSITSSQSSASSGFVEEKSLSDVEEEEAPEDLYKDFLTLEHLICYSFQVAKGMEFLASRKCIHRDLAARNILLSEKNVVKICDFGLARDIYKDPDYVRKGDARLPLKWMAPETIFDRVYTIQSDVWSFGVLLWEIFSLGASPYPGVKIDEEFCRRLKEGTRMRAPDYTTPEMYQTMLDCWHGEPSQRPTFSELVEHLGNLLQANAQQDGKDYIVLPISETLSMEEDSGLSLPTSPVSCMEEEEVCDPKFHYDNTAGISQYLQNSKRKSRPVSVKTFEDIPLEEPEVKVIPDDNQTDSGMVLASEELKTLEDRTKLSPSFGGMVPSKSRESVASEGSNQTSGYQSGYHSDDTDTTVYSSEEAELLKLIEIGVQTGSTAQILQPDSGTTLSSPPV
Chain of guinea pig Opioid, Kappa 1 Receptor (OpiateK), OPRK1 (gene 100135587) (P41144 whole entry, looked up): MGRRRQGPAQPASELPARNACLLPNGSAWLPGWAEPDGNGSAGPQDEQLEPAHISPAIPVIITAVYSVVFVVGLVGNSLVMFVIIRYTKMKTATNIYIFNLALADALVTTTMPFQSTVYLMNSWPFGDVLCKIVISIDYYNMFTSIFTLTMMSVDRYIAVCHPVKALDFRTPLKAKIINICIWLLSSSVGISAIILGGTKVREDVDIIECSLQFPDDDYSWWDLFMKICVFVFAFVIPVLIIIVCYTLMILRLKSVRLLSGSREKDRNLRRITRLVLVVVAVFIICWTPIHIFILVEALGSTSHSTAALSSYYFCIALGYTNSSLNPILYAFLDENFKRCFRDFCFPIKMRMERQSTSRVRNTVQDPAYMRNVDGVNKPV

The target in the first assay is rabbit Imidazoline 2 Central (I2C), CKB (gene 100009085) (UniProt P00567). The assay is described as follows: NVS_ENZ_rabI2C: NovaScreen (NVS) Enzymatic Assay for rabbit Imidazoline 2 Central (I2C) (AID 2283228). The procedure, abridged: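 Rabbit brain membranes, cell-free; readout by filter-based scintillation counting 1.5 hours after dosing, loss of signal vs DMSO. Initial duplicate test at 25 uM, then concentration-response with 50 uM top concentration.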
Chain of rabbit Imidazoline 2 Central (I2C), CKB (gene 100009085) (P00567 whole entry, looked up): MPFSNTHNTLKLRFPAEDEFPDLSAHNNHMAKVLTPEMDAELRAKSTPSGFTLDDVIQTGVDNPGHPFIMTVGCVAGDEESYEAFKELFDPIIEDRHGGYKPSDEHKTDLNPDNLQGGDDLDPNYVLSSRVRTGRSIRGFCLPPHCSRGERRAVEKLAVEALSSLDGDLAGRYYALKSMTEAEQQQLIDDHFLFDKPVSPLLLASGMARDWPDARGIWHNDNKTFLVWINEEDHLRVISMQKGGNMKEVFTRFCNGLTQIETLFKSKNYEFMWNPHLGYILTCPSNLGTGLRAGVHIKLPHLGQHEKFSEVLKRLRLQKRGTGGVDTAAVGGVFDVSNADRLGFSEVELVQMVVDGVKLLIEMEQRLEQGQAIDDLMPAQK
`N=C(N)c1ccc(OCCCCCOc2ccc(C(=N)N)cc2)cc1`: the AC50 is 0.0332 µM (active).
As to `O=C(CCCN1CCC(O)(c2ccc(Cl)cc2)CC1)c1ccc(F)cc1`, the half-maximal activity concentration (AC50) is 14.4 µM (active).
For `CN(C)CCOC(c1ccccc1)c1ccccc1`, the AC50 is 8.46 µM (active).
Regarding `CCCCc1oc2ccccc2c1C(=O)c1cc(I)c(OCCN(CC)CC)c(I)c1`, the compound was called inactive.

In another assay the target is human Vascular Endothelial Growth Factor Receptor 2 (VEGFR2), KDR (gene 3791) (UniProt P35968). The assay is described as follows: NVS_ENZ_hVEGFR2: NovaScreen (NVS) Enzymatic Assay for human Vascular Endothelial Growth Factor Receptor 2 (VEGFR2) (AID 2283230). The method in brief:
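Cell-free recombinant VEGFR2 kinase, fluorescent substrate with electrophoretic mobility-shift separation; read 1 h after dosing. Screened at 25 uM in duplicate, hits to concentration-response up to 50 uM; loss-of-signal versus DMSO.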
Consider `CCCCCCCCCCCCOS(=O)(=O)O`, for which the AC50 was 16.9 µM (active).
With `CCCCc1oc2ccccc2c1C(=O)c1cc(I)c(OCCN(CC)CC)c(I)c1`, the call was inactive.
`Cc1[nH]nc2c1N=C(c1ccccc1Cl)c1cc([N+](=O)[O-])ccc1N2`: the AC50 is 0.00463 µM (active).

In another assay the target is sheep Cyclooxygenase-2 (Cox2), PTGS2 (gene 443460) (UniProt P79208). Kind of assay: NVS_ENZ_oCOX2: NovaScreen (NVS) Enzymatic Assay for sheep Cyclooxygenase-2 (Cox2) (AID 2283231). The method in brief:
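Enzyme from ovine placenta, cell-free; colorimetric absorbance read 0.66 hour after dosing, loss of signal vs DMSO. Screened in duplicate at 25 uM, then concentration-response up to 50 uM.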
`N=C(N)c1ccc(OCCCCCOc2ccc(C(=N)N)cc2)cc1`: the AC50 is 7.19 µM (active).
On to `OCC(CO)(CBr)CBr`, for which the AC50 is 16.7 µM (active).
For the compound `CC(=O)Nc1ccc(O)cc1`, the compound was called inactive.
Regarding `CCCCC=O`, the compound was called inactive.
As to `CS(=O)(=O)c1ccc([C@@H](CC2CCCC2)C(=O)Nc2cnccn2)cc1Cl`, the AC50 was 25 µM (active).

The target in the next assay is sheep Cyclooxygenase-1 (Cox1), PTGS1 (gene 443551) (UniProt P05979). Kind of assay: NVS_ENZ_oCOX1: NovaScreen (NVS) Enzymatic Assay for sheep Cyclooxygenase-1 (Cox1) (AID 2283239).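 Note: actives reduce cyclooxygenase activity so potencies are for inhibitors.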 The procedure, abridged:
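Cell-free colorimetric assay of enzyme activity in a native extract of ovine seminal vesicles. Absorbance was read 0.66 hour after compound addition. Loss of signal relative to the DMSO negative control was scored, with actives from the 25 uM duplicate primary screen retested in concentration series.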
Turning to `Cc1ccc(C(=O)c2ccccc2)cc1`, the AC50 is 15.5 µM (active).
Consider `CCCCCCCCCCCCCCCCCC[N+](C)(C)Cc1ccccc1`, for which the outcome was inactive.
For the compound `CNNCc1ccc(C(=O)NC(C)C)cc1`, the AC50 is 25 µM (active).
Still for that read-out and setting: as for `CN(Cc1cnc2nc(N)nc(N)c2n1)c1ccc(C(=O)N[C@@H](CCC(=O)O)C(=O)O)cc1`, the figure is 1.98 µM (active); as for `CC1=NN(c2ccccc2)C(=O)C1`, 28.2 µM (active).
As for `CCC(=O)O`, the AC50 was 0.00683 µM (active).

The target in another assay is bovine Dopamine Receptor (DR), Non-selective Binding, DRD1 (gene 281125) (UniProt Q95136). Kind of assay: NVS_GPCR_bDR_NonSelective: NovaScreen (NVS) G Protein-Coupled Receptor Assay for bovine Dopamine Receptor (DR), Non-selective Binding (AID 2283241). The procedure, abridged:
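Filter-based radioligand binding with bovine striatal membrane, incubated 1 h; DMSO as negative baseline. Initial duplicate single-point test at 25 uM preceded concentration series for actives.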
For the compound `N=C(N)c1ccc(OCCCCCOc2ccc(C(=N)N)cc2)cc1`, the compound was classed as inactive.
With `O=C(CCCN1CCC(O)(c2ccc(Cl)cc2)CC1)c1ccc(F)cc1`, the AC50 is 0.0124 µM (active).
As for `CN(C)CCOC(c1ccccc1)c1ccccc1`, the AC50 is 5.83 µM (active).

For a further assay, the system named is bovine Histamine 1 Receptor (H1), gene 281231. The assay is described as follows: NVS_GPCR_bH1: NovaScreen (NVS) G Protein-Coupled Receptor Assay for bovine Histamine 1 Receptor (H1) (AID 2283246). The method in brief: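 Hits from a 25 uM duplicate primary screen were retested in concentration series (top 50 uM); binding measured as scintillation-counted displacement of radioligand from bovine cerebellar membranes after 1 h, normalised to DMSO.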
As for `N=C(N)c1ccc(OCCCCCOc2ccc(C(=N)N)cc2)cc1`, the outcome was inactive.
Turning to `O=C(CCCN1CCC(O)(c2ccc(Cl)cc2)CC1)c1ccc(F)cc1`, the concentration at half-maximal activity (AC50) is 10.5 µM (active).
As for `CN(C)CCOC(c1ccccc1)c1ccccc1`, the AC50 was 0.101 µM (active).

In a further assay the target is guinea pig Leukotriene D4 Receptor (LTD4), CYSLTR1 (gene 100135514) (UniProt Q2NNR5). Kind of assay: NVS_GPCR_gLTD4: NovaScreen (NVS) G Protein-Coupled Receptor Assay for guinea pig Leukotriene D4 Receptor (LTD4) (AID 2283248). The method in brief: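 Guinea pig lung membrane preparation; bound radioligand measured by filter scintillation after 1 h, loss of signal versus DMSO marking displacement. Compounds tested at 25 uM in duplicate, hits retested to max 50 uM.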
Chain of guinea pig Leukotriene D4 Receptor (LTD4), CYSLTR1 (gene 100135514) (Q2NNR5 whole entry, looked up): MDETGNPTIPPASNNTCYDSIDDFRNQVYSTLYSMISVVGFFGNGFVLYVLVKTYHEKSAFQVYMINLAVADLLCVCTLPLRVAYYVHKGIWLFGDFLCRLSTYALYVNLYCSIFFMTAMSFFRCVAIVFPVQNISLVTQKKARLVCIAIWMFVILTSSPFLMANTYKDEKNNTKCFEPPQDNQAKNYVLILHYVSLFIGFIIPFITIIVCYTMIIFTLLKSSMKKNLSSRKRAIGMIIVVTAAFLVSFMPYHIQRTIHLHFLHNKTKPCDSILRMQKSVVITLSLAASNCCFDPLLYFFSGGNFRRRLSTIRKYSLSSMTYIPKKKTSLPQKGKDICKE
Turning to `CCCCCCCCCCCCCCCC(=O)OC`, the outcome was inactive.
Take `CCCCCCCCCCCCOS(=O)(=O)O`: the AC50 is 8.99 µM (active).
Regarding `CC(C)(C)c1ccc(O)c(O)c1`, the compound was classed as inactive.
For `CS(=O)(=O)c1ccc([C@@H](CC2CCCC2)C(=O)Nc2cnccn2)cc1Cl`, the call was inactive.

A further assay has as its system guinea pig Muscarinic, Peripheral (Mperiperal) Receptor, Non-selective Binding, gene 100379235. The assay is described as follows: NVS_GPCR_gMPeripheral_NonSelective: NovaScreen (NVS) G Protein-Coupled Receptor Assay for guinea pig Muscarinic, Peripheral (Mperiperal) Receptor, Non-selective Binding (AID 2283250). The procedure, abridged: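 Screened in duplicate at 25 uM, hits retested in concentration series to 50 uM max, using bladder membrane radioligand displacement from guinea pig. Filtration and scintillation counting 1 h post-dose, fitted relative to DMSO.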
For `N=C(N)c1ccc(OCCCCCOc2ccc(C(=N)N)cc2)cc1`, the AC50 is 0.954 µM (active).
Same read-out and setting: as for `O=C(CCCN1CCC(O)(c2ccc(Cl)cc2)CC1)c1ccc(F)cc1`, the figure is 5.15 µM (active); as for `CN(C)CCOC(c1ccccc1)c1ccccc1`, 0.574 µM (active).

The target of the next assay is human Serotonin, 5-Hydroxytryptamine Receptor 5A (5HT5A), HTR5A (gene 3361) (UniProt P47898). The assay is described as follows: NVS_GPCR_h5HT5A: NovaScreen (NVS) G Protein-Coupled Receptor Assay for human Serotonin, 5-Hydroxytryptamine Receptor 5A (5HT5A) (AID 2283251). The procedure, abridged:
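Membranes from HEK293 cells, radioligand binding read by filtration and scintillation after 1 h. Single-concentration duplicate testing at 25 uM, then concentration-response for actives; positive-direction fitting relative to DMSO.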
`N=C(N)c1ccc(OCCCCCOc2ccc(C(=N)N)cc2)cc1`: the compound was classed as inactive.
With `O=C(CCCN1CCC(O)(c2ccc(Cl)cc2)CC1)c1ccc(F)cc1`, the result was inactive.
Turning to `CCCCCCCCCCCCOS(=O)(=O)O`, the AC50 was 9.77 µM (active).
For `CCCCc1oc2ccccc2c1C(=O)c1cc(I)c(OCCN(CC)CC)c(I)c1`, the half-maximal activity concentration (AC50) is 13.7 µM (active).

Another assay has as its target guinea pig Opioid, Kappa 1 Receptor (OpiateK), OPRK1 (gene 100135587) (UniProt P41144). The assay is described as follows: NVS_GPCR_gOpiateK: NovaScreen (NVS) G Protein-Coupled Receptor Assay for guinea pig Opioid, Kappa 1 Receptor (OpiateK) (AID 2283252).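 Note: radioligand displacement from kappa opioid receptor in guinea pig cerebellar membranes; active means reduced radioligand binding relative to DMSO.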 The procedure, abridged: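 Radioligand competition binding using guinea pig cerebellum membrane fraction; 2 h exposure; filter radiodetection. Single concentration 25 uM (duplicate), follow-up concentration-response for actives.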
Consider `CN(C)c1ccc(C(=C2C=CC(=[N+](C)C)C=C2)c2ccccc2)cc1`, for which the AC50 was 15 µM (active) and 12.5 µM (active).
Regarding `O=C1OC2(c3ccccc31)c1cc(I)c(O)c(I)c1Oc1c2cc(I)c(O)c1I`, the call was inactive.
In the case of `N=C(N)c1ccc(OCCCCCOc2ccc(C(=N)N)cc2)cc1`, the AC50 was 17.2 µM (active).
As to `CN(C)CCOC(c1ccccc1)c1ccccc1`, the half-maximal activity concentration (AC50) was 13 µM (active).
As for `C=CC(C)(CCC=C(C)C)OC(C)=O` (stereo not drawn), the AC50 is 46.5 µM (active).

The next assay addresses human Adenosine A1 Receptor (AdoRA1), ADORA1 (gene 134) (UniProt P30542). The assay is described as follows: NVS_GPCR_hAdoRA1: NovaScreen (NVS) G Protein-Coupled Receptor Assay for human Adenosine A1 Receptor (AdoRA1) (AID 2283254). The procedure, abridged:
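Radioligand binding was run on human cortical membranes, cell-free, with filter-based scintillation counting 1 h after dosing. The primary screen was duplicate at 25 uM, followed by concentration series. Signal loss versus DMSO was fitted positive-direction.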
Consider `O=C1OC2(c3ccccc31)c1cc(I)c(O)c(I)c1Oc1c2cc(I)c(O)c1I`, for which the concentration at half-maximal activity (AC50) was 6.25 µM (active).
In the case of `CN(Cc1cnc2nc(N)nc(N)c2n1)c1ccc(C(=O)N[C@@H](CCC(=O)O)C(=O)O)cc1`, the result was inactive.
`CS(=O)(=O)c1ccc([C@@H](CC2CCCC2)C(=O)Nc2cnccn2)cc1Cl`: the compound was classed as inactive.
Same read-out and setting: as for `CCCCc1oc2ccccc2c1C(=O)c1cc(I)c(OCCN(CC)CC)c(I)c1`, the entry is “inactive”.
`Cc1[nH]nc2c1N=C(c1ccccc1Cl)c1cc([N+](=O)[O-])ccc1N2`: the compound was called inactive.

A further assay deals with human Serotonin, 5-Hydroxytryptamine Receptor 7 (5HT7), HTR7 (gene 3363) (UniProt P34969). The assay is described as follows: NVS_GPCR_h5HT7: NovaScreen (NVS) G Protein-Coupled Receptor Assay for human Serotonin, 5-Hydroxytryptamine Receptor 7 (5HT7) (AID 2283255).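 Note: hits reduce specific radioligand binding relative to DMSO.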 The method in brief:
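Filter-bound radioactivity counted after 1 h, with loss of specific radioligand binding fitted against DMSO. Membrane protein came from CHO cells expressing human 5HT7. Chemicals were tested first at 25 uM in duplicate, then in concentration series if active.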
In the case of `N=C(N)c1ccc(OCCCCCOc2ccc(C(=N)N)cc2)cc1`, the AC50 is 3.18 µM (active).
The same measure, in the same setting: as for `CCCCCCCCCCCCOS(=O)(=O)O`, the figure is 25 µM (active); as for `CCCCc1oc2ccccc2c1C(=O)c1cc(I)c(OCCN(CC)CC)c(I)c1`, 6.72 µM (active).
